We go through 40 compounds from PubChem BioAssay (Tox21).

Inconclusive results are not listed. Calls of active or inactive are those of the source. The call rests on the fitted dose curve; in most records, active means well fitted cell-killing curve with a large enough effect in the repeat runs; inconclusive means weak or mixed curves, or effect the other way; inactive means no such curve, though single readings can be large or run the other way.
On the % scale 0 is the no-effect control and ±100 the full control effect; potency means the concentration at half of the fitted maximal effect.

A short description of the test: qHTS assay to identify small molecule antagonists of the sonic hedgehog signaling (Shh) pathway - cell viability counter screen (AID 1259367). Further: nearly all actives have a fitted effect of over 55% in size. Particulars: NIH/3T3 Gli1-Luc viability, CellTiter-Fluor, 24 h; series mostly up to 92.4 µM; viability change, negative = cytotoxic: at the top concentration. The source says:
National Center for Advancing Translational Sciences [NCATS]
NIH Chemical Genomics Center [NCGC]
U.S. Environmental Protection Agency [EPA]
National Institutes of Environmental Health Sciences [NIEHS]
National Toxicology Program [NTP]
U.S. Food and Drug Administration [FDA]
The sonic hedgehog (Shh) pathway is essential for normal embryonic development. Dysregulation of the Shh pathway can cause severe developmental defects in organs. Therefore chemicals that interfere with the pathway are potential developmental toxicants. A cell line designated 3T3Gli1-Luc (DMB/OARSA/CFSAN/FDA, Laurel, MD), a NIH/3T3 derived clone containing stably integrated Gli1-Luc reporter is used to detect chemical interference of the Shh pathway, by changes in the expression of the firefly Luc gene under the control of the Gli1 transcriptional response element. This cell line was used to screen Tox21 libraries for identifying and prioritizing the potential developmental toxicants that interfere Shh pathway. Conditioned medium-stimulated mode was used to screen for chemicals inhibiting Shh signaling. The cytotoxicity of the compounds was tested in parallel by measuring the cell viability using CellTiter-Fluor assay system (Promega, Madison, WI) in the same wells.
Tox21 Assay Protocol Summary:
3T3 Gli1-Luc cells were dispensed at 2,000 per well in 5uL of culture medium into white solid bottom 1536-well plates (Greiner Bio-One, Monroe, NC) using a Multidrop Combi (Thermo Scientific, Waltham, MA) dispenser. The assay plates were incubated at 37 C and 5% CO2 for 4hr, and then 23nL of compounds dissolved in DMSO and positive control were transferred using a Pintool station (Wako, San Diego, CA). The compound transfer was followed by the addition of 1ul conditioned medium or assay buffer using two separate tips of Flying Reagent Dispenser (FRD, Aurora Discovery, San Diego, CA). The assay plates were incubated at 37C and 5% CO2 for 24hr. For viability read, after 23hr of compound treatment, 1uL of CellTiter-Fluor reagent (Promega Corporation, Madison, WI) was added to each well of the assay plates using Flying Reagent Dispenser (FRD, Aurora Discovery, San Diego, CA) and incubated the assay plates at 37C for 1hr. The fluorescence signal was quantified using a ViewLux plate reader (Perkin Elmer, Shelton, CT).
For the compound `CCCCCCCCCCCCCc1ccccc1`, the “viability change, negative = cytotoxic” value is -2.46% [at 42.5 µM] (inactive).

For `NC(=O)C(=O)N/N=C/c1ccc([N+](=O)[O-])o1`, the “viability change, negative = cytotoxic” value was -2.09% [at 42.5 µM] (inactive).

As for `COc1cc(C(=O)NS(=O)(=O)c2ccccc2C)ccc1Cc1cn(C)c2ccc(NC(=O)OC3CCCC3)cc12`, the “viability change, negative = cytotoxic” value is -6.14% [at 42.5 µM] (inactive).

In the case of `O=S(=O)(O)CCCN1CCOCC1`, the “viability change, negative = cytotoxic” value was 0.103% (inactive).

Consider `C(=C/c1ccccc1)/c1ccccc1`, for which the “viability change, negative = cytotoxic” value is 1.76% (inactive).

Take `CCCCCCCC(=O)OCC`: the “viability change, negative = cytotoxic” value is 1.74% (inactive).

For the compound `COc1nccnc1CC(C)C`, the “viability change, negative = cytotoxic” value was 2.25% (inactive).

As for `CC1=CP(=O)(c2ccccc2)CC1` (stereo not given), the “viability change, negative = cytotoxic” value was 2.36% (inactive).

`Clc1ccc(C(c2ccccc2Cl)C(Cl)Cl)cc1` (stereo not given): the Potency result was “inactive”.

As for `CCN(CC)c1cccc(C)c1`, the “viability change, negative = cytotoxic” value is 0.0453% (inactive).

For `CC(C)(C)CC(C)(C)c1ccccc1O`, the Potency is 48.8 µM (active).

For `CC(=O)C=O`, the “viability change, negative = cytotoxic” value was -0.893% (inactive).

`CCCCCCCC(C)=O`: the “viability change, negative = cytotoxic” value is 0.774% (inactive).

As for `CN(Cc1cc(Br)cc(Br)c1N)C1CCCCC1`, the “viability change, negative = cytotoxic” value is 4.9% [at 42.5 µM] (inactive).

In the case of `CC(C)N=C(N)/N=C(\N)Nc1ccc(Cl)cc1`, the “viability change, negative = cytotoxic” value was -2.64% [at 42.5 µM] (inactive).

Take `C/C=C/CO`: the “viability change, negative = cytotoxic” value is 1.75% (inactive).

As to `O=C=NCc1cccc(CN=C=O)c1`, the viability change, negative = cytotoxic is -1.32% [at 19 µM] (inactive).

In the case of `CCC1(c2cnc[nH]2)Cc2ccccc2C1`, the “viability change, negative = cytotoxic” value is -10.3% [at 42.5 µM] (inactive).

Regarding `C=C(C)C(=O)OCCC[Si](Cl)(Cl)Cl`, the “viability change, negative = cytotoxic” value is -1.46% (inactive).

Regarding `Brc1ccccc1-c1ccccc1`, the “viability change, negative = cytotoxic” value is -0.186% (inactive).

Take `Cc1cc(C)c(C=O)c(C)c1`: the “viability change, negative = cytotoxic” value was -0.189% (inactive).

On to `OCCCS`, for which the “viability change, negative = cytotoxic” value was 6.41% (inactive).

In the case of `O=S(O)O`, the viability change, negative = cytotoxic is 0.928% [at 19 µM] (inactive).

On to `Cc1cc(Nc2ccc(O)cc2)ccc1N`, for which the Potency was 24.2 µM (active).

Regarding `CCCC(C)CCC(C)=O` (stereo not given), the “viability change, negative = cytotoxic” value is 0.744% (inactive).

As to `O=C(O)CCn1c2c(c3ccccc31)C[C@H](NS(=O)(=O)c1ccc(F)cc1)CC2`, the “viability change, negative = cytotoxic” value is -11.6% [at 42.5 µM] (inactive).

Regarding `O[C@@H](c1cc(C(F)(F)F)nc2c(C(F)(F)F)cccc12)[C@H]1CCCCN1`, the Potency is 29.8 µM (active).

For `CCCCCCCCCCCC(=O)N(CC)CC`, the “viability change, negative = cytotoxic” value is 0.158% (inactive).

Turning to `Cc1cccc(N(C)C)c1`, the “viability change, negative = cytotoxic” value was 4.88% (inactive).

For `CCCCCCCC/C=C/CCCOC(C)=O`, the “viability change, negative = cytotoxic” value is -16% (inactive).

Regarding `CCN(CC)CCCN(c1ccccc1)C1Cc2ccccc2C1`, the “viability change, negative = cytotoxic” value was -5.97% [at 42.5 µM] (inactive).

Regarding `C#CC(O)CCC` (stereo not given), the “viability change, negative = cytotoxic” value is -0.341% (inactive).

Regarding `C=CC/C=C/C/C=C/C/C=C/C`, the “viability change, negative = cytotoxic” value is 1.43% (inactive).

In the case of `CCOCN(C(=O)CS(=O)(=O)O)c1c(C)cccc1CC`, the “viability change, negative = cytotoxic” value was 1.46% (inactive).

On to `COCC(=O)O[C@]1(CCN(C)CCCc2nc3ccccc3[nH]2)CCc2cc(F)ccc2[C@@H]1C(C)C`, for which the Potency was 26.6 µM (active).

Turning to `CCCCOc1ccc(C(=O)CCN2CCCCC2)cc1`, the “viability change, negative = cytotoxic” value is -6.71% [at 42.5 µM] (inactive).

With `CCN=C1C=CC(=C(c2ccc(N(CC)CC)cc2)c2ccc(N(CC)CC)cc2)c2ccccc21`, the Potency was 24.2 µM (active).

Consider `c1cc[nH]c1`, for which the “viability change, negative = cytotoxic” value is 0.323% (inactive).

In the case of `CCCCCCCC(OC)OC`, the “viability change, negative = cytotoxic” value was 0.829% [at 42.5 µM] (inactive).

In the case of `C=CC(=C)CC/C=C(\C)CCC=C(C)C`, the viability change, negative = cytotoxic was -4.46% [at 19 µM] (inactive).
